{"source": "PubChem BioAssay AID488899", "about": "(Broad Institute, 2010)", "note": "About 2,800 (0.85%) of roughly 330,000 compounds were called active. This is one part of a sample in which actives are shown more often than they occur.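 Rule for the calls: active = mean inhibition across replicates of 60% or more, whatever share of single replicates reaches that level; inconclusive = some that reach 60%, reason not given; inactive = mean inhibition across replicates below 60%.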", "data": [{"test": "inhibitors of MITF-dependent TRPM1 promoter reporter, primary screen, cell-based, SK-MEL-5, single point, luciferase (AID 488899)", "conditions": "SK-MEL-5 TRPM1 promoter luciferase, 24 h; at 12.5 µM; hits give high values", "values": [{"smiles": "Cc1ccc(CNC(=O)c2ccc(CS(=O)Cc3cccc(Cl)c3)o2)cc1", "note": "(stereo unspecified)", "inhibition": "2.54% (inactive)"}, {"smiles": "CC(C)(C)c1ccc(Oc2ccc(N)cc2)cc1", "inhibition": "91.7% (active)"}, {"smiles": "CCc1ccc(NC(=O)CN2CCC(C(=O)c3ccc(OC)cc3)CC2)cc1", "inhibition": "16.5% (inactive)"}, {"smiles": "COc1ccccc1OCCNc1cc(N2CCOCC2)ccc1[N+](=O)[O-]", "inhibition": "-28% (inactive)"}, {"smiles": "CCOC(=O)c1c(C)[nH]c2c1-c1ccccc1C(=O)C2=O", "inhibition": "106% (active)"}, {"smiles": "O=[N+]([O-])c1ccccc1/C=C/CN1CCC(O)CC1", "inhibition": "-6.15% (inactive)"}, {"smiles": "COc1ccc2nc(N3C(=O)C(O)=C(C(=O)c4ccco4)C3c3ccco3)sc2c1", "note": "(stereo unspecified)", "inhibition": "10.6% (inactive)"}, {"smiles": "Cc1ccc(Cl)cc1N1CCN(C(=O)c2cccc3c(=O)c(C)c(-c4ccccc4)oc23)CC1", "inhibition": "9.36% (inactive)"}, {"smiles": "O=c1[nH]c(=S)[nH]c(O)c1/C=C1\\C=Nc2ccccc21", "inhibition": "65.4% (active)"}, {"smiles": "O=C1CC(c2ccccc2)C(c2ccccc2)=NN1", "note": "(stereo unspecified)", "inhibition": "5.8% (inactive)"}, {"smiles": "CC1=C(C(=O)OCc2ccccc2)C(c2ccc(C(F)(F)F)cc2)NC(=O)N1CCCCCC(=O)O", "note": "(stereo unspecified)", "inhibition": "-6.33% (inactive)"}, {"smiles": "CCOC(=O)c1c(C)nc(-c2ccccc2)nc1NC(=O)C(C)C", "inhibition": "-26.2% (inactive)"}, {"smiles": "CC(C)CN1CC(C)C(=O)N(c2ccccc2)C1=S", "note": "(stereo unspecified)", "inhibition": "-5.49% (inactive)"}, {"smiles": "COc1ccc(C(CCNCc2ccccc2F)c2ccc(F)cc2)cc1", "note": "(stereo unspecified)", "inhibition": "-10.4% (inactive)"}, {"smiles": "CN1c2ccc(C=O)c3c(C=O)ccc(c23)N(C)C1(C)C", "inhibition": "96.4% (active)"}, {"smiles": "Clc1ccc(C[n+]2cc(-c3ccc(Cl)cc3)n3c2CCC3)cc1", "inhibition": "47.5% (inactive)"}, {"smiles": "COc1ccc(S(=O)(=O)N2CCC(C(=O)N3CCc4ccccc4C3)CC2)cc1OC", "inhibition": "1.79% (inactive)"}, {"smiles": "CC(C)c1ccc(S(=O)(=O)N2CCN(C(=O)CN3C(=O)NC(C)(c4ccccc4)C3=O)CC2)cc1", "note": "(stereo unspecified)", "inhibition": "-4.8% (inactive)"}, {"smiles": "COCCSc1nnc(NC(=O)CCS(=O)(=O)Cc2ccccc2)s1", "inhibition": "-6.5% (inactive)"}, {"smiles": "Cc1cc(C)nc(SCc2ccccc2C#N)n1", "inhibition": "4.69% (inactive)"}, {"smiles": "O=C(/C=C/c1ccc([N+](=O)[O-])o1)NNC(=O)c1ccc(F)cc1", "inhibition": "80.8% (active)"}, {"smiles": "Cc1ccsc1C(=O)OCC(=O)c1cc(C)n(CC2CCCO2)c1C", "note": "(stereo unspecified)", "inhibition": "68% (active)"}, {"smiles": "CC(C)(C)n1nc(Cc2cccc3ccccc23)c(C#N)c1N", "inhibition": "4.42% (inactive)"}, {"smiles": "C/C=N/N(c1ccccc1)c1ccccc1", "inhibition": "2.93% (inactive)"}, {"smiles": "C=CCn1c(=S)[nH]c2scc(-c3ccco3)c2c1=O", "inhibition": "1.55% (inactive)"}, {"smiles": "CSc1ccccc1NC(=O)C(C)N1C(=O)c2ccccc2S1(=O)=O", "note": "(stereo unspecified)", "inhibition": "0.029% (inactive)"}]}]}
